Measurements taken from PubChem BioAssay (NCATS).
“And” between values parts separate entries of the source, which are not always exact repeats. Identical values can stand only once. Inconclusive results are not listed. More than one record can exist for a structure, and the calls need not agree. Values without a mark were called inactive. The source made the active and inactive calls. The call rests on the fitted dose curve; in most records, active means well fitted inhibition curve with a large enough effect; inconclusive means small, poorly fitted or top-dose-only effect; inactive means flat fitted curve, though single readings scatter.

The compounds below were run on HEK293 (assay: Cytotoxic Profiling of Annotated Libraries Using Quantitative High-Throughput Screening (AID 1296008; further: nearly all actives have a fitted effect of over 60% in size)). Settings: Five cell lines viability, CellTiter-Glo ATP luminescence, 48-72 h; max response: hits give low values.
Summary of the method: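 Compounds were pin-transferred onto cells and incubated 48 or 72 hr at 37 degree Celsius, 95% humidity. CellTiter-Glo was added, plates sat 10 min at room temperature, then ATP-coupled luminescence was imaged as the viability read-out.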
On the % scale 0 is the no-effect control and ±100 the full control effect; potency means the concentration at half of the fitted maximal effect.

Structure (SMILES)	Potency	outcome	max response
Cc1cn[nH]c1	4.69 µM (active)	inactive	
CC(C)OC(=O)C1=CN(C(=O)c2ccc(F)c(F)c2)CC(C)(C)c2c1[nH]c1ccccc21			-9.23% and -19.6%
COc1ccc([C@@H]2CC(=O)c3c(O)cc(O[C@@H]4O[C@H](CO[C@@H]5O[C@@H](C)[C@H](O)[C@@H](O)[C@@H]5O)[C@@H](O)[C@H](O)[C@@H]4O)cc3O2)cc1O		inactive	
CCCCNc1cc(C(=O)O)cc(S(N)(=O)=O)c1Oc1ccccc1		inactive	2.91%
CCN(CC)CCCC(C)Nc1ccnc2cc(Cl)ccc12 (configuration not stated)		inactive	
S=C(NCc1ccc2c(c1)OCO2)N1CCN(c2ncnc3c2oc2ccccc23)CC1	340 nM (active) and 4.11 µM (active)		
CC(C[N+](C)(C)C)OC(N)=O (configuration not stated)		inactive	3.57%
Cc1ccnc(NS(=O)(=O)c2ccc(NC(=O)Nc3ccc(S(=O)(=O)Nc4nccc(C)n4)cc3)cc2)n1	0.418 µM (active)		-3.29%
